In the library only some 20% were active in any assay of this set; here they are far more common.
Pf growth 96h: inhibits malaria parasite growth, 96 h; P. falciparum luciferase reporter growth, 96 h; Potency, µM (highest dose often 28.7 µM), without a hit: at the highest dose activity change, negative = inhibition, usual class: inhibitors; 6.9% of 320,000 active; AID 504834; also: potency is read from the fitted curve at half-maximal effect; % is scaled to controls: 0 for no effect and ±100 for the full control effect
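Erythrocytes infected with luciferase-expressing P. falciparum were dispensed at 2% hematocrit and 0.05% parasitemia (final), then incubated with compounds 96 hours at 37 C in 5% CO2. Luminescence after detection reagent addition reported growth.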
HCMV antiviral: inhibitors of human cytomegalovirus | activity change, negative = inhibition, % at 57.5 µM | HFF cells, HCMV-luciferase reporter, 72 h; hits give low values | 4.5% of 410,000 active; in the data active = activity change below about -60%; inconclusive = no clear call, values can overlap the other calls; inactive = above about -39%; also: % is scaled to controls: 0 for no effect and ±100 for the full control effect
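Compounds were evaluated in HFFs infected with an HCMV luciferase reporter virus (MOI 1 PFU/cell). Luciferase in lysates collected 72 h post infection served as the replication measure.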
Pf growth 48h: P. falciparum growth inhibition at 48 hours (one generation) | P. falciparum luciferase growth in erythrocytes, 48 h | Potency, µM (doses to about 28.7 µM), for the others: top-dose activity change, negative = inhibition, actives largely listed as inhibitors | 5.9% of 310,000 active | AID 504832; also: potency is read from the fitted curve at half-maximal effect; % is scaled to controls: 0 for no effect and ±100 for the full control effect
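Compounds are pin-transferred into medium, infected erythrocytes (2% hematocrit, 0.1% parasitemia final) are added, and plates sit one parasite generation at 37 C in 5% CO2. Detection reagent is then added and luminescence measured.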
Shiga toxin inh: blocks Shiga toxin action in Vero cells. Vero cells, Shiga toxin protein synthesis inhibition reporter. inhibition, % at 38.7 µM. 9.2% of 290,000 active. AID 2315; in the data active = inhibition mostly above about 28%, no sharp cut-off; inactive = mostly below about 43%; also: 0% is about no effect
Cycloheximide cs: affects cycloheximide protein synthesis inhibition readout, counter-screen; max response, %; 12% of 300,000 active; cell reporter, cycloheximide protein synthesis inhibition counterscreen; AID 2314; in the data active = max response mostly above about 13%, no sharp cut-off; inactive = mostly below about 14%; also: read at 38.3 µM for the half of the compounds with a filed dose; 0% is about no effect
An asterisk follows results filed as active; ? = inconclusive; · = no result given. Unless noted, calls follow the shape of the dose curve; as a rule, active = well fitted inhibition curve with a large enough effect; inconclusive = small, poorly fitted or top-dose-only effect, or another doubt; inactive = no such curve, though single readings can be large or run the other way.

SMILES	Pf growth 96h	HCMV antiviral	Pf growth 48h	Shiga toxin inh	Cycloheximide cs
O=C(Nc1cccn(Cc2c(F)cccc2Cl)c1=O)NC1CCCCC1	12%	?	-17%	-17	0
Nc1ccccc1Nc1nc2ccccc2[nH]1	10µM*	-19	66%	34*	27*
CCNC(=O)CCSc1nnc(-c2ccc(O)cc2)o1	·	27	·	·	·
Cc1cc(Nc2ccccc2)n(-c2nc3ccccc3[nH]2)n1	·	-86*	?	11	1
CCOCCCNC(=O)c1ccc2c(c1)OCO2	·	1	91%	58*	23*
Cc1ccc(NC(=O)CNc2ccc(OC(C)C)cc2)c(C)c1	13µM*	12	?	19	-1
COc1ccc(CN2CC(=O)N(c3cc(Cl)ccc3OC)C2=S)cc1OC	-4%	-29	9.3µM*	-8	-4
COc1ccc(Br)c(Cn2c(C)c(C(=O)NCc3ccc4c(c3)OCCO4)sc2=O)c1	·	24	·	·	·
O=C(Nc1ccccc1)c1ccc(Br)c(S(=O)(=O)N2CCCCC2)c1	·	0	·	·	·
CCOc1cc(C(=O)Nc2ccc3nc(N4CCN(C)CC4)cc(C)c3c2)cc(OCC)c1OCC	·	-66*	·	·	·
CC1(C)CN(O)CCN1O	10%	?	15%	-8	-4
CCOc1ccc(NC(=O)NC(C)CC)cc1 (centres undefined)	9.3µM*	-9	24%	42*	40*
CC(=O)Nc1ccc(-c2csc(NCCc3ccccc3)n2)cc1	-14%	?	?	90	21*
COC(=O)CSc1nc2ccccc2o1	-12%	-1	-8%	15	-3
CC1(C)Cc2c(C#N)c(NCCCO)nc(-c3ccccc3)c2CO1	?	69	·	-1	0
Cc1cc(C)c(NC(=O)CNC(=O)COC(=O)Cc2cccs2)c(C)c1	38%	8	-7%	·	·
Nc1cc2c(cc1Br)[nH]c(=O)c1ccccc12	·	-89*	·	·	·
CCN(C(=O)CN1C(=O)NC(c2ccccc2)(c2ccccc2)C1=O)c1ccccc1	?	-2	13µM*	-3	-3
C#CCOCCOCCOCCNc1nc(N2CCN(C(=O)Cn3cc(CCCCN)nn3)CC2)nc(N2CCN(C(=O)[C@H]([C@@H](C)CC)n3cc(CCCCN)nn3)CC2)n1	77%	0	-6%	·	·
CC1(C)CC(=O)c2c(O)cc(OCC(=O)Nc3ccc(S(N)(=O)=O)cc3)cc2O1	?	-22	-12%	-7	-2
Cc1ccc(C(=O)NCC(=O)OCC(=O)N(CC(C)C)c2c(N)n(Cc3ccccc3)c(=O)[nH]c2=O)cc1	42%	-30	44%	·	·
Cc1nc(C(=O)N2CCC(C)(C(=O)NS(=O)(=O)C3CC3)C2)c(C)o1 (centres undefined)	·	-34	·	·	·
Brc1ccc(Sc2cnc3ccccc3n2)cc1	-3%	-5	3%	76*	33*
CC(C)CCn1c(=O)c2sccc2n2c(CCCC(=O)NC3CCC(C)CC3)nnc12 (centres undefined)	·	-21	·	·	·
COc1ccc(S(=O)(=O)N2CC(C)N(C(=O)N(C)C)C2C)cc1 (centres undefined)	19%	38	9%	-9	-13
SMILES	Pf growth 96h	HCMV antiviral	Pf growth 48h	Shiga toxin inh	Cycloheximide cs
CCCN(CC(=O)Nc1ccccc1OC)C(=O)CSc1nc(C)cc(C)n1	11%	-10	14%	·	·
CC(=O)N1CCCc2ccc(NC(=O)c3ccc(OC(C)C)cc3)cc21	·	-61*	·	·	·
N#CCN(N=Nc1ccccc1)c1ccccc1	0%	44	10µM*	71*	38*
COc1cc(NC(=O)c2cc(-c3ccc(C)cc3)on2)cc(OC)c1OC	-8%	3	0%	·	11*
COc1ccc2c(c1)/C(=C/c1cnc[nH]1)C(=O)N2	5.2µM*	-97*	?	9	-1
COc1ccc(NS(=O)(=O)c2ccc(O)c(NS(=O)(=O)c3ccc(NC(C)=O)cc3)c2)cc1	·	-7	·	·	·
N#Cc1ccccc1Sc1ccccc1N	1%	12	-1%	-19	-2
CC(=O)Nc1ccc(S(=O)(=O)N2CCN(C(=O)N3CCCCCC3)CC2)cc1	·	-69*	?	-8	-3
CCc1ccc(NC(=O)CCS(=O)(=O)c2ccc(Br)cc2)cc1	15%	-62*	0%	3	-3
Clc1ccccc1CSc1cnnc2ccccc12	·	11	·	·	·
Cc1nnc(SCC(=O)NC2CC2)n1-c1ccccc1	4.7µM*	13	8%	-9	2
COc1ccc(CNc2nnnn2C)c(OC)c1	233%	11	33%	-7	-2
COc1ccc(CNC(=O)C(OC(=O)c2ccco2)c2ccc(OC)cc2)cc1 (centres undefined)	0%	-3	0%	-4	-2
O=C(CCNc1cccc(Cl)c1)c1ccco1	·	-14	5%	27	-3
CCOc1ccc(N2CC(NC(=O)c3ccc(S(=O)(=O)N4CCCC4)cc3)CC2=O)cc1 (centres undefined)	·	-33	·	·	·
CN1CCC(=O)N(CCOc2ccccc2)CC1	-12%	21	-1%	-7	6
Cc1cccc(C)c1-n1nnnc1C(c1cccs1)N1CCN(C/C=C/c2ccccc2)CC1 (centres undefined)	·	-13	·	·	·
C=CCNC(=S)Nc1sc2c(c1C#N)CCCC2	?	7	5%	68	23*
S=C(Nc1ccc2c(c1)OCCO2)Nc1ccc2c(c1)OCO2	35%	66	227%	120*	57*
Cc1ccc(NC(=O)CSc2nnc(-c3cccnc3)o2)c(C)c1	60%	6	50%	·	·
Cc1ccc(NC(=S)N(C)C(c2ccccc2)c2ccccc2)cc1C	?	?	·	20	1
Cc1nc(-c2ccc(S(=O)(=O)N3CCCN(CCc4ccccc4)CC3)s2)cs1	4.1µM*	?	?	9	-1
CC(C)CCn1c(SCc2ccc(Cl)cc2)nc2c1c(=O)[nH]c(=O)n2C	36%	32	?	-13	-3
C=CCn1c(SCCCCCC)nc(O)cc1=O	6.6µM*	-1	-6%	-6	-2
Cc1nc(N)nc(Cl)c1Cc1ccc(Cl)cc1	-13%	-61*	?	17	-7
CC1(C)CC(=O)C2=C(C1)OC(N)=C(C#N)C2c1cn(-c2ccccc2)nc1-c1ccc(F)cc1 (centres undefined)	?	-2	50%	10	0

Compound activity from PubChem.
